From PubChem BioAssay
Wnt act: activators of Wnt/beta-catenin signaling; Wnt/beta-catenin reporter cell assay, activator, plate reader; activation, % at 9.35 µM; 300,000 tested, 1.2% active; AID 743398; in the data active means activation above about 30%, passing the limit was not always enough; inconclusive means no clear call, values can overlap the other calls
MITF TRPM1 HTS: activators of MITF-driven TRPM1 promoter activity in SK-MEL-5 cells; SK-MEL-5 TRPM1-promoter luciferase, 24 h; % of positive control, neutral wells = 0; activation, % at 12.5 µM; 300,000 tested, 0.75% active; AID 588334;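 active means mean activation of at least 80% with every replicate also reaching 80%; inconclusive means mean reaches 80% but some replicate falls short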
GAA850 FXN act: activators of GAA850 frataxin (FXN) promoter | HEK293 lucGAA850 FXN promoter luciferase reporter, 24 h; percent of 10 µM SAHA response | activation, % at 6 µM | 360,000 tested, 0.56% active | AID 540364;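 active means activation above the average of all compounds screened plus 3 SD, cutoff fixed separately per campaign, cut at about 7.5% in these data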
esBAF inh: blocks esBAF chromatin remodeling in mouse ES cells; reporter increase, % at 12.5 µM; 350,000 tested, 2% active; Bmi1-luciferase knock-in reporter, 24 h; 100% = twice the neutral-well signal; in the data active means activation above about 40%; inconclusive means no clear call, values can overlap the other calls;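 further: a rise in the Bmi1 reporter signal indicates esBAF inhibition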
A number is an active result. An excerpt weighted towards active compounds, which were near 2.8% of everything screened.

What do the screens show for `O=C1CC(c2ccccc2)Sc2nc3ccccc3n21` (stereo unspecified)?
Wnt act: 35; MITF TRPM1 HTS: inactive; GAA850 FXN act: inactive

Results for CC(=O)COc1ccc2cc(-c3ccccc3)c(=O)oc2c1 ?
Wnt act: inactive; GAA850 FXN act: inactive; esBAF inh: inactive

What do the screens show for `CNc1ccccc1C(=O)OCC(=O)c1ccc(F)cc1`?
Wnt act: inactive; MITF TRPM1 HTS: inactive; GAA850 FXN act: inactive

What do the screens show for `COc1ccc(C(=O)c2ccc(CC#N)s2)cc1`?
MITF TRPM1 HTS: inconclusive; GAA850 FXN act: inactive; esBAF inh: 51.0

Results for CS(=O)(=O)c1nc([N+](=O)[O-])nn1CCCc1ccccc1 ?
GAA850 FXN act: inactive

Results for COc1ccc(C(=O)CSc2nccn2C)cc1 ?
Wnt act: inactive; MITF TRPM1 HTS: inactive; GAA850 FXN act: inactive; esBAF inh: 42.2

How did CN(CC(=O)N1CCCCCC1)S(=O)(=O)c1ccccc1 do in these assays?
Wnt act: inactive; GAA850 FXN act: inactive; esBAF inh: 57

Results for Cc1ccc(NC(=O)c2csc(-c3ccccc3)c2C)cc1 ?
Wnt act: inactive; MITF TRPM1 HTS: inactive; GAA850 FXN act: inactive; esBAF inh: inactive

How did O=C(/C=C\Nc1ccc(Cl)cn1)c1ccc(Br)cc1 do in these assays?
Wnt act: 36; MITF TRPM1 HTS: 103; GAA850 FXN act: inactive

Results for C[C@@H]1CCCCO[C@H](CN(C)C(=O)Nc2ccccc2)[C@@H](C)CN([C@@H](C)CO)C(=O)c2cc(NS(=O)(=O)c3ccccc3)ccc2O1 ?
esBAF inh: inactive

What do the screens show for `CN(C)c1ccc(/C=N/NC(=O)c2cc(=O)[nH]c3ccccc23)cc1`?
Wnt act: inactive; MITF TRPM1 HTS: inactive; GAA850 FXN act: inactive; esBAF inh: inactive

What do the screens show for `Cc1cc(-c2nnc(CCC(=O)N(CC3CCC3)CC3CCCO3)o2)no1` (stereo unspecified)?
Wnt act: inactive; MITF TRPM1 HTS: inactive; GAA850 FXN act: inactive; esBAF inh: 47.0

What do the screens show for `CCN1CCN(c2ncnc3c2cnn3-c2ccc(Cl)cc2)CC1`?
Wnt act: inactive; MITF TRPM1 HTS: inactive; GAA850 FXN act: inactive; esBAF inh: inactive

How did O/N=C(\Cc1cscn1)c1ccc(O)cc1O do in these assays?
Wnt act: inactive; MITF TRPM1 HTS: inactive; GAA850 FXN act: inactive; esBAF inh: 48.8

How did CCc1nnc(NC(=O)c2sc3nc4cc(C)ccc4cc3c2N)s1 do in these assays?
GAA850 FXN act: inactive; esBAF inh: 49.1

What do the screens show for `O=c1c(-c2ccc(O)cc2)coc2cc(O)cc(O)c12`?
Wnt act: 44; MITF TRPM1 HTS: 100; GAA850 FXN act: inactive; esBAF inh: 57

Results for Cc1noc(C)c1NC(=O)N(C)C[C@@H]1Oc2ccc(NC(=O)NC3CCCCC3)cc2C(=O)N([C@@H](C)CO)C[C@@H]1C ?
esBAF inh: inactive

Results for COc1ccc(-c2cn(CC3CCCCC3)nn2)cc1 ?
Wnt act: inactive; MITF TRPM1 HTS: 88; GAA850 FXN act: inactive; esBAF inh: 67

How did COCc1cc(C)nc(SCC(=O)Nc2ccc3[nH]c(=O)[nH]c3c2)c1C#N do in these assays?
Wnt act: inactive; MITF TRPM1 HTS: inactive; GAA850 FXN act: inactive; esBAF inh: inactive

How did C[C@H]1CN([C@@H](C)CO)C(=O)c2cc(NC(=O)Cc3ccccc3)ccc2O[C@H]1CN(C)CC1CC1 do in these assays?
esBAF inh: inactive

What do the screens show for `CCOC(=O)c1n[nH]c2ccccc12`?
MITF TRPM1 HTS: inactive; GAA850 FXN act: inactive; esBAF inh: inactive

How did COc1ccc(NC(=O)c2cccc(F)c2)cc1Cl do in these assays?
MITF TRPM1 HTS: inactive; GAA850 FXN act: inactive; esBAF inh: 77.2

Results for C[C@@H]1CN([C@H](C)CO)C(=O)c2cc(N(C)C)ccc2O[C@H]1CN(C)C(=O)Nc1ccc(C(F)(F)F)cc1 ?
esBAF inh: inactive

Results for O=C(C[C@@H]1CC[C@H]2[C@@H](COC[C@H](O)CN2C(=O)Nc2ccc(Cl)c(Cl)c2)O1)NCc1ccc(Cl)c(Cl)c1 ?
esBAF inh: inactive

How did Cc1ccc(-c2cc(C(=O)Nc3cccnc3)[nH]n2)c(O)c1C do in these assays?
Wnt act: 43.7; MITF TRPM1 HTS: 114.3; GAA850 FXN act: inactive

What do the screens show for `O=[N+]([O-])c1ccc(NC(=S)N/C(=N/CS(=O)(=O)c2ccccc2)c2ccccc2)cc1`?
MITF TRPM1 HTS: inactive; GAA850 FXN act: inactive; esBAF inh: inactive

How did CCCC(=O)Nc1ccc2c(c1)OC[C@H](C)N(C(=O)C1CCCC1)C[C@@H](C)[C@@H](OC)CN(C)C2=O do in these assays?
esBAF inh: inactive

How did COc1ccc(O)c(/C=N/N2CCCCC2)c1 do in these assays?
Wnt act: 32.7; MITF TRPM1 HTS: inactive; GAA850 FXN act: inactive; esBAF inh: inactive

What do the screens show for `C=CCn1c(-c2csc(-c3ccccc3)n2)n[nH]c1=S`?
Wnt act: inactive; MITF TRPM1 HTS: inactive; GAA850 FXN act: inactive; esBAF inh: inactive

What do the screens show for `COc1ccc(Nc2ncnc3ccccc23)c(OC)c1`?
Wnt act: inactive; MITF TRPM1 HTS: inactive; GAA850 FXN act: inactive; esBAF inh: inactive

What do the screens show for `O=C(C[C@H]1C[C@H]2c3cc(NC(=O)Cc4ccncc4)ccc3O[C@H]2[C@@H](CO)O1)NCc1cc(F)ccc1F`?
esBAF inh: inactive

What do the screens show for `CC(=O)N1[C@@H]2c3ccc(-c4cccnc4)c(=O)n3C[C@@H]2[C@@H](CO)[C@@H]1C(=O)N1CCc2ccccc2C1`?
esBAF inh: inactive

What do the screens show for `O=c1cc(-c2ccccc2)oc2ccccc12`?
Wnt act: inactive; MITF TRPM1 HTS: inactive; GAA850 FXN act: inactive; esBAF inh: 56.0

What do the screens show for `Cc1ccc(CN2CC(=O)N3[C@H]4c5cc(C)ccc5OC[C@@H]4[C@H](c4ccccc4)[C@]3(C)C2=O)cc1`?
Wnt act: inactive; MITF TRPM1 HTS: inactive; GAA850 FXN act: inactive; esBAF inh: inactive

What do the screens show for `Cc1ccccc1N=C1NC(=O)/C(=C/c2cccn2C)S1`?
Wnt act: inactive; MITF TRPM1 HTS: inactive; GAA850 FXN act: inactive

Results for O=C(Nc1ccccc1)C1=C[C@@H](c2ccc(Br)cc2)C[C@@H](OCCCCO)O1 ?
Wnt act: inactive; MITF TRPM1 HTS: inactive; GAA850 FXN act: inactive; esBAF inh: 57

How did O=C(NC(=O)c1ccc(C(F)(F)F)cc1)Nc1ccc(-c2cnco2)cc1 do in these assays?
Wnt act: inactive; GAA850 FXN act: inactive

What do the screens show for `CCc1cc2c(=O)[nH]c(-c3ccccn3)nc2s1`?
Wnt act: 34; MITF TRPM1 HTS: inactive; GAA850 FXN act: inactive

Results for COc1ccc2nc(NC3=NCCC3)sc2c1 ?
Wnt act: 57.5; MITF TRPM1 HTS: inactive; GAA850 FXN act: inactive; esBAF inh: 57.5

How did CC(C)(CO)NC(=O)CCCOc1ccc(Cl)cc1Cl do in these assays?
MITF TRPM1 HTS: inactive; GAA850 FXN act: inactive; esBAF inh: 48

What do the screens show for `CC(=O)Nc1ccc(C(=O)COC(=O)c2ccco2)c(F)c1`?
Wnt act: inactive; MITF TRPM1 HTS: inactive; GAA850 FXN act: inactive; esBAF inh: 44

How did Cc1nn(CC2CC2)c(=O)n1-c1ccccc1F do in these assays?
Wnt act: inactive; MITF TRPM1 HTS: inactive; GAA850 FXN act: inactive; esBAF inh: inactive
